Screens deposited in PubChem by several laboratories.
Only a selection was taken, and hits are over-represented in it overall.
HDAC3 inh: blocks human histone deacetylase 3; O15379; recombinant HDAC3, fluorogenic peptide/trypsin coupled, fluorescence; inhibition, % at 8.3 µM; actives 0.15% (n = 320,000); AID 2718; in the data active = inhibition above about 26%, passing the limit was not always enough; inconclusive = no clear call, values can overlap the other calls
Target sequence (O15379 whole entry, looked up): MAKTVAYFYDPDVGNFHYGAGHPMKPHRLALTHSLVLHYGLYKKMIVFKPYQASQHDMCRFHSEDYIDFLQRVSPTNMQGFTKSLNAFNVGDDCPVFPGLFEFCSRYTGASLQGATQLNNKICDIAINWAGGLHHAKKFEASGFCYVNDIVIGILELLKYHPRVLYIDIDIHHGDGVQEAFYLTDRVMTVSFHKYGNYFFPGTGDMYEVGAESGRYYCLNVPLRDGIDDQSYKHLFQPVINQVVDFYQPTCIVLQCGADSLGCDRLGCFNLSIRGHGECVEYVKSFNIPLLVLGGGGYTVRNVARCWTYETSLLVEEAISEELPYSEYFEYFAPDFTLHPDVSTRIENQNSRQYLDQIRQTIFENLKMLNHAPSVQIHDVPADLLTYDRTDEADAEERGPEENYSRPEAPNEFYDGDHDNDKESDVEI
ALR H2O2 inh: blocks human ALR sulfhydryl oxidase activity; P55789; purified ALR, DTT oxidation, H2O2 HRP-luminol luminescence; inhibition, % (test concentration not listed); actives 3.8% (n = 290,000); AID 485317;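 active = mean replicate inhibition above about 79%, with every replicate also reaching it, limit read from the data; inconclusive = only one of the two criteria met; inactive = mean below limit and not every replicate reaching it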
GC-A act: GC-A (human) enzyme activation | P16066 | HEK293 GC-A cells, cGMP TR-FRET, EC30 ANP; 0% at EC30 ANP, 100% saturating ANP | activation, % at 10 µM | actives 0.14% (n = 370,000) | AID 1671463; in the data active = activation above about 40%
NPR2 activator: GC-B (human) receptor activation | P20594 | HEK293-GC-B cells, CNP EC30, cGMP TR-FRET; 0% at EC30 CNP, 100% saturating CNP | activation, % at 10 µM | actives 0.11% (n = 370,000) | AID 1920062;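 active = activation at 10 µM reaching about 35% in either raw or pattern-adjusted values, limit read from the data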
* marks the source's active call; other numbers are inactive results; ? = inconclusive; . = no result shown.

SMILES | HDAC3 inh | ALR H2O2 inh | GC-A act | NPR2 activator
O=c1c2c(O)cc(O)cc2oc2ccc(O)c(O[C@@H]3O[C@H](CO)[C@@H](O)[C@H](O)[C@H]3O[C@H]3O[C@H](CO)[C@@H](O)[C@H](O)[C@H]3O)c12 | 5 | . | 1 | -6
COc1ccc(NC(NC(=O)c2cccnc2)C(Cl)(Cl)Cl)cc1 (centres undefined) | -2 | 99* | -3 | 3
O=[N+]([O-])c1ccccc1N/N=C1\CC2CC=CC12 (centres undefined) | 2 | -17 | -6 | -4
CC(=O)N1CCN(C(=O)CCn2nnc3ccccc32)CC1 | . | . | 4 | 7
COc1ccc(-c2nc(CS(=O)CC(=O)N3CCCC3)c(C)o2)cc1 (centres undefined) | 0 | 99* | 1 | -3
O=C(Nc1nc2ccccc2s1)C1CCCO1 (centres undefined) | -4 | 2 | 3 | -1
C/C(=N\NC(=O)c1cc(Br)ccc1O)c1ccccn1 | 11 | 85* | 12 | 4
Cn1c(NC(=O)COc2ccccc2)cc(=O)n(C)c1=O | 5 | 99* | 2 | -4
C=CCN1C(=O)[C@@H](CC(=O)NCc2ccc(C)o2)[C@]2(C(=O)OCC)CCCCC/C=C/12 | . | . | 0 | -11
COc1ccccc1C(=O)Nc1ccnn1C1CCN(CCCC2CCCC2)CC1 | 0 | -5 | -3 | -2
C[C@H]1CN([C@@H](C)CO)C(=O)CCCn2cc(nn2)CO[C@@H]1CN(C)S(=O)(=O)c1cn(C)cn1 | . | . | 3 | -1
c1cncc(CNc2ccc3c(c2)OCO3)c1 | -2 | 80* | -4 | -2
CN(C)S(=O)(=O)c1cccc(-c2cn3cc(Cl)ccc3n2)c1 | 0 | 98* | . | .
Cc1nn(-c2ccccc2)c(C)c1/C=C/C(=O)OCC(=O)Nc1ncc(C(F)(F)F)cc1Cl | -3 | 1 | -4 | 2
Cc1nnc(NCC=Cc2ccccc2)s1 | . | . | 1 | 2
CCc1cccc(OCC(=O)Nc2ccc(S(=O)(=O)Nc3onc(C)c3C)cc2)c1 | 4 | 95* | -4 | -6
CCOC(=O)C(=NC1CCS(=O)(=O)C1)NNc1cc(Cl)ccc1Cl (centres undefined) | 9 | ? | -23 | -8
COc1ccc(Nc2n[nH]c(N)c2C(N)=O)cc1 | 18 | 99* | -3 | -6
Fc1ccc(Br)cc1C1C=C(c2ccc(Br)cc2)Nc2ncnn21 (centres undefined) | 0 | 90* | 3 | -5
COc1ccc(CSCC(=O)Nc2ccccc2)cc1[N+](=O)[O-] | 1 | 99* | -2 | 1
CC(C)(C)OC(=O)N1CCN(C(=O)c2[nH]cnc2C(=O)Nc2ccccc2F)CC1 | . | . | 1 | -4
COc1ccc2c(/C=N/Nc3ccc(C(=O)O)cc3)c[nH]c2c1 | 2 | 88* | -4 | 1
N#CC1=C(N)Oc2cc(N)ccc2C1c1ccc(F)cc1 (centres undefined) | -1 | 98* | 16 | 9
CCNC(=S)/C(=C(/[O-])c1ccc([N+](=O)[O-])cc1)[n+]1ccccc1 | 9 | 99* | -1 | 1
COCCCn1c(=O)c2ccccc2n2c(=S)[nH]nc12 | -1 | ? | 0 | -6
SMILES | HDAC3 inh | ALR H2O2 inh | GC-A act | NPR2 activator
CCN(CC)c1ccc(/C=N/NC(=O)OC(C)(C)C)cc1 | -7 | 99* | -2 | -6
C/C(=N\NC(=O)C(c1ccccc1)c1ccccc1)c1ccc(O)cc1 | 1 | 90* | -16 | -17
CCN(CC)c1ccc(-n2c(O)c(C=C3N=c4ccccc4=N3)sc2=S)cc1 | -3 | -11 | -1 | 3
COc1cc(/C=N\NC(=O)OC(C)(C)C)ccc1OC(=O)c1ccco1 | 2 | 20 | 2 | -5
CN(C)/N=C/c1ccc(Sc2ccccc2[N+](=O)[O-])o1 | -4 | 92* | -2 | -5
CCN(CC)c1ccc([C@H]2[C@@H]3CCCC[C@]3(O)CCN2CC(=O)NCc2ccco2)cc1 | 1 | 99* | 0 | 5
CCOC(=O)C1=CCC(c2ccc(Cl)cc2)N(S(=O)(=O)c2ccc(C)cc2)C1 (centres undefined) | . | . | -3 | -4
Cc1cc(=O)[nH]c(SCC(=O)Nc2ccc(S(N)(=O)=O)cc2)n1 | -6 | 99* | 3 | 1
Cc1c(C(=O)NNC(=S)Nc2ccc(S(N)(=O)=O)cc2)oc2ccccc12 | 8 | 99* | 4 | -5
COc1cccc2c(N/N=C/c3ccccc3)cc(C)nc12 | 3 | 87* | -14 | -5
NS(=O)(=O)c1ccc(Nc2nc(-c3ccc(O)cc3O)cs2)cc1 | 11 | 99* | -1 | -3
CC1CCN(c2ccc3nnc(CCC(=O)Nc4cccc(F)c4)n3n2)CC1 | 6 | -5 | -7 | -9
CC1CC(C)CN(C(=O)c2ccc3ncsc3c2)C1 (centres undefined) | -8 | 79* | -5 | 1
CC1(C)CC(=O)C2=C(C1)Nc1cc3c(cc1C2c1ccc2c(c1)OCO2)OCO3 (centres undefined) | 10 | -24 | 6 | -2
NC(=O)CSc1nnc(Cc2csc(Nc3ccccc3)n2)n1Cc1ccccc1 | -1 | 79* | -10 | 2
C/C(=N/NC(=O)CNC(=O)c1cccnc1)c1ccc(Cl)c(Cl)c1 | 3 | 4 | -1 | -4
COc1ccc(N2CCN(CC(=O)Nc3ccc(C)c(C)c3)CC2)cc1 | 8 | 98* | 6 | 1
COc1ccc(OC)c(S(=O)(=O)N(CCc2ccc(OC)c(OC)c2)Cc2cccs2)c1 | . | . | 0 | 1
CN(C(=O)[C@H]1O[C@@H](n2cnc(C(N)=O)n2)[C@H](O)[C@@H]1O)c1ccccc1 | . | . | 1 | 4
CC1(C)Oc2cc3oc(-c4cc(O)cc(O)c4)cc3cc2CC1O (centres undefined) | -24 | 99* | -6 | -16
CC(=O)Nc1ccc(NC(=O)c2ccc(-c3ccc([N+](=O)[O-])cc3)o2)cc1 | -8 | -31 | 5 | 3
CN(C)c1ccc(N=Nc2ccccc2C(=O)OCC(=O)NCC2CCCCC2)cc1 | 21 | 1 | -4 | 1
CCOCCCNC(=S)Nc1ccc(S(N)(=O)=O)cc1 | -3 | -15 | 0 | 3
C=CCOc1c(Br)cc(/C=N/Nc2ccc(C(=O)O)cc2)cc1OCC | 2 | 97* | -1 | -3
COc1ccc(Oc2nc(-c3ccccn3)ncc2OC)cc1 | 1 | 1 | 5 | -2
SMILES | HDAC3 inh | ALR H2O2 inh | GC-A act | NPR2 activator
CC(C)=C1SC(N2CCN(c3ccc(C)cc3)CC2)=NC1=O | -6 | 94* | -1 | -10
CCN(CC)c1ccc(/C=C2\NC(=O)NC2=O)cc1 | -5 | 99* | -8 | -4
O=C1C(=Cc2cccc(F)c2)Cc2ccccc21 | . | . | -4 | -7
O=S(=O)(Nc1nccs1)c1ccc(NCc2cc(Br)cc(Br)c2O)cc1 | 5 | 2 | 7 | 9
COc1cc2cc(CN(CCc3cccc(C)c3)C(=S)NCCCN3CCOCC3)c(=O)[nH]c2cc1OC | 3 | -26 | -4 | -4
COc1ccc(NC(=O)CCSCCC(=O)Nc2ccc(OC)cc2OC)c(OC)c1 | -5 | 97* | 1 | -3
COc1cccc(N2CC(C)Cn3c2nc2c3c(=O)[nH]c(=O)n2C)c1 (centres undefined) | -8 | 8 | -1 | -4
Cc1[nH]n(-c2ccccc2)c(=O)c1Sc1ccc(Cl)cc1 | -4 | 22 | 0 | 5
